Assay results from PubChem BioAssay (Tox21).
Results filed as inconclusive are left out. Unmarked numbers belong to inactive results. Calls of active or inactive are those of the source. The call rests on the fitted dose curve; in most records, active means well fitted cell-killing curve with a large enough effect in the repeat runs; inconclusive means weak or mixed curves; inactive means flat fitted curve, though single readings scatter.

assay: qHTS assay to identify small molecule antagonists of the estrogen receptor beta (ER-beta) signaling pathway - cell viability counter screen (AID 1259382); settings: ER-beta-UAS-bla HEK293T viability, CellTiter-Glo luminescence, 16 h; series mostly up to 92.4 µM; further: nearly all actives have a fitted effect of over 55% in size
Source text: U.S. Tox21 Program National Center for Advancing Translational Sciences [NCATS] NIH Chemical Genomics Center [NCGC] U.S. Environmental Protection Agency [EPA] National Institutes of Environmental Health Sciences [NIEHS] National Toxicology Program [NTP] U.S. Food and Drug Administration [FDA] Tox21 Assay Overview: Estrogen receptor (ER), a nuclear hormone receptor, plays an important role in development, metabolic homeostasis and reproduction. Two subtypes of ER, ER-alpha and ER-beta, have similar expression patterns with some uniqueness in both types. Endocrine disrupting chemicals (EDCs) and their interactions with steroid hormone receptors like ER causes disruption of normal endocrine function. To identify the compounds that inhibit ER signaling, an ER-beta-UAS-bla GripTite cell line (Life Technologies, Madison, WI, USA) containing a beta-lactamase reporter gene under the control of an UAS response element was used to screen Tox21 10K compound library. The cytotoxicity of the Tox21 compound library against the ER-beta-bla cell line was tested in parallel by measuring the cell viability using CellTiter-Glo assay in the same wells.
Tox21 Assay Protocol Summary: ER-beta-UAS-bla HEK293T cells were dispensed at 2,000 cells/4 uL of assay medium containing 2% charcoal stripped FBS per well into black wall/clear-bottom 1536-well plates using a Multidrop Combi (ThermoFisher Scientific, Waltham, MA) dispenser. After the assay plates were incubated at a 37C and 5% CO2 for 6 hr, 23 nL of compounds dissolved in DMSO, positive controls or DMSO only was transferred to the assay plate by a Pintool station (Kalypsys, San Diego, CA), followed by addition of 1 uL (1nM as final concentration) of 17-beta-estradiol (E2) in assay medium using a Flying Reagent Dispenser (FRD, Aurora Discovery, San Diego, CA). The plates were incubated at 37C and 5% CO2 for 16 hr. Then 1 uL of LiveBLAzer B/G FRET substrate was added using a Flying Reagent Dispenser, the plates were incubated at room temperature for 2 hours, and fluorescence intensity was measured by an Envision plate reader (PerkinElmer, Shelton, CT). For cell viability readout that measures cytotoxicity, 4 uL/well of CellTiter-Glo reagent was added into the assay plates using a FRD. After 30 min incubation at room temperature, the luminescence intensity in the plates was measured using a ViewLux (PerkinElmer) plate reader.
On the % scale 0 is the no-effect control and ±100 the full control effect.

SMILES | outcome | activity change, negative = cytotoxicity
CC(CN)CC(C)(C)CCN (stereo not given) | inactive | –
CC(=O)Nc1cccc(C)c1 | inactive | –
CCN(CC)CC(=O)Nc1c(C)cccc1C | inactive | –
COCCc1ccc(OCC2CO2)cc1 (stereo not given) | inactive | –
O=C(/N=N/C(=O)OCc1ccccc1)OCc1ccccc1 | inactive | –
Cc1ccc2ccc(Cl)cc2n1 | inactive | –
CC(=O)c1sc(C)nc1C | inactive | –
C=CCCCCCCCCCCCC | inactive | –
O=S(O)(O)=S | – | 4.48% [at 8.39 µM]
Cc1cc(Cl)c(C)cc1Cl | inactive | –
CCOC(=O)c1ccc(OC(=O)CCCCCN=C(N)N)cc1 | inactive | –
CN(C)c1ccc(C=O)cc1 | inactive | –
Brc1ccc(-c2ccccc2)cc1 | inactive | –
CC(C)C(=O)OCCc1ccccc1 | inactive | –
NNc1nnc(NN)c2ccccc12 | inactive | –
CC(=O)CCCCn1c(=O)c2c(ncn2C)n(C)c1=O | inactive | –
O=C1O[C@@H]2[C@@H](O)[C@H](O)O[C@@H]2[C@H]1O | inactive | –
Cc1ccccc1C(=O)Nc1ccc(C(=O)N2CCCC(N(C)C)c3ccccc32)cc1 (stereo not given) | inactive | –
CC(C)(C)c1n[nH]c(=S)n(N)c1=O | inactive | –
COc1cc(C(=S)N2CCOCC2)cc(OC)c1OC | inactive | –

SMILES | outcome | activity change, negative = cytotoxicity
O=C(OCC(O)CO)c1ccccc1Nc1ccnc2c(C(F)(F)F)cccc12 (stereo not given) | inactive | –
CC1(C)S[C@@H]2[C@H](N=CN3CCCCCC3)C(=O)N2[C@H]1C(=O)O | inactive | –
O=C1c2cccc3c2[C@H](CCC3)CN1[C@@H]1CN2CCC1CC2 | inactive | –
CCc1ccc(C=O)cc1 | inactive | –
O=C(Nc1ccc(Cl)c(Cl)c1)C1CC1 | inactive | –
C=C(C)C(=O)OCCNC(C)(C)C | inactive | –
CC(C)(C)OC(=O)c1ccc(O)cc1 | inactive | –
CC(C)C(=O)OCc1cccc(OC(=O)[C@@H]2N3C(=O)[C@@H](NC(=O)Cc4ccccc4)[C@H]3SC2(C)C)c1 | inactive | –
O=C1CC(c2ccc(Cl)cc2)CC(=O)N1 | inactive | –
CN1C(C)(C)CCCC1(C)C | inactive | –
CC(C)(C)c1cc(CCC(=O)NN)cc(C(C)(C)C)c1O | inactive | –
O=C1CCCC(=O)O1 | inactive | –
O=S(=O)(O)c1ccc2cc(O)c(S(=O)(=O)O)cc2c1 | inactive | –
COC(=O)[C@@H]1[C@H]2C[C@H]3c4[nH]c5ccccc5c4CCN3C[C@@H]2CC[C@@H]1O | inactive | –
NCCN1CCOCC1 | inactive | –
C=C(C)C(=O)OCCOP(=O)(O)OCCOC(=O)C(=C)C | inactive | –
CCCN1C[C@H](CSC)C[C@@H]2c3cccc4[nH]cc(c34)C[C@H]21 | inactive | –
C=COCCOCCOCCOC=C | inactive | –
CN=C(NC#N)Nc1ccc(C2=NNC(=O)CC2C)cc1 (stereo not given) | inactive | –
CC(=O)Nc1ccc(S(=O)(=O)Cl)cc1 | inactive | –
